Reference: the supplement of paper PMC12636033
± gives the standard deviation of the averaged measurements. Whole data set: some 33,000 sequences, median “E-score (rank enrichment, -0.5 to 0.5)” near -0.0043, cut for the highest 2% near 0.24. Shown is part of a subset that was picked to be rich in the highest values.

test system: 2Sp-muMax20 (muMax20 with two 2,6-bis(methyl)pyridine Cys staples); assay: PBM 8-mer E-score (E-score (rank enrichment, -0.5 to 0.5)); higher = stronger preferential binding
Procedure: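 Protein binding microarray (universal PBM chip covering all 10-mers in fixed probe flanks) with chemically synthesized human Max(13-93) bHLH-LZ analogs (not full-length Max) bearing noncanonical residues (hArg, Tha, Aib, Nle at 65) and aromatic Cys staples. Read-out per 8-mer (and its reverse complement): E-score (rank-based enrichment, -0.5 to 0.5) and Z-score of median probe intensity.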

| Sequence | PBM 8-mer E-score |
| --- | --- |
| CCCGTGAG | -0.225 ± 0.016 |
| CAAGCGCA | 0.245 ± 0.058 |
| CCACATAA | 0.0944 ± 0.027 |
| AGTCGGGC | -0.144 ± 0.022 |
| ATTAATGC | 0.14 ± 0.0056 |
| ATTTTCAC | 0.0326 ± 0.0074 |
| CTTCCGAA | -0.23 ± 0.024 |
| ACGCATAA | 0.164 ± 0.07 |
| CTTGCGCA | 0.266 ± 0.0099 |
| GGATAAAA | 0.0526 ± 0.098 |
| GGCGAACA | -0.00568 ± 0.13 |
| GACCCATC | -0.0849 ± 0.083 |
| ATACGTAA | 0.119 ± 0.077 |
| ATGCATGC | 0.262 ± 0.048 |
| AACATAAT | 0.285 ± 0.053 |
| AAATTATG | 0.134 ± 0.036 |
| AAAATAGA | 0.242 ± 0.0042 |
| ACAACACG | 0.185 ± 0.037 |
| CGGTTCGA | -0.0332 ± 0.043 |
| CTAACCAC | -0.0501 ± 0.043 |
| CAGTAGCG | -0.205 ± 0.045 |
| GGCAACAC | 0.0268 ± 0.038 |
| GGTGGGTA | 0.249 ± 0.035 |
| AATCAACA | 0.262 ± 0.024 |
| ACTCCTAG | -0.146 ± 0.087 |

| Sequence | PBM 8-mer E-score |
| --- | --- |
| CATTAGTA | -0.0474 ± 0.081 |
| GGGTGAAC | -0.0445 ± 0.0025 |
| ATTTGTTG | 0.266 ± 0.034 |
| ACGTGATC | 0.17 ± 0.081 |
| CGAATTGA | 0.141 ± 0.014 |
| CACGTGGG | 0.436 ± 0.0081 |
| CCCAGCCG | -0.207 ± 0.031 |
| GCGGCGTA | 0.0259 ± 0.057 |
| ATATTAGG | 0.297 ± 0.029 |
| CTCAGGTC | -0.298 ± 0.018 |
| GATAATCC | -0.0127 ± 0.051 |
| GTATATAC | 0.0149 ± 0.075 |
| CCATTATC | 0.157 ± 0.04 |
| ACTACACA | 0.317 ± 0.02 |
| CAGAGGTC | -0.182 ± 0.051 |
| CAACCCAA | 0.0124 ± 0.094 |
| CCATAATC | 0.159 ± 0.019 |
| ACTGCTGC | 0.0474 ± 0.025 |
| CCACTATA | 0.183 ± 0.0029 |
| ATTTGTTC | 0.106 ± 0.018 |
| CGCCCCCA | -0.198 ± 0.069 |
| CAAAGCTG | 0.0649 ± 0.017 |
| ACCGAAAA | -0.0179 ± 0.15 |
| ACTGAACT | 0.049 ± 0.03 |
| AATTAGTA | 0.268 ± 0.0095 |

| Sequence | PBM 8-mer E-score |
| --- | --- |
| GGTGTGTA | 0.0384 ± 0.034 |
| ACCGCGTA | -0.0143 ± 0.044 |
| ACGCACAT | 0.24 ± 0.091 |
| ACTATATG | 0.196 ± 0.0091 |
| CGCCGATC | -0.128 ± 0.13 |
| AACTAGCT | -0.0509 ± 0.098 |
| CTGTATAA | 0.19 ± 0.035 |
| CGCGGTCA | -0.174 ± 0.092 |
| ATCGTAAA | 0.159 ± 0.07 |
| ACACTTCG | -0.0252 ± 0.098 |
| ACCGCGTG | 0.284 ± 0.038 |
| AGGTCTAG | 0.0236 ± 0.096 |
| CTTCGAAC | -0.115 ± 0.0046 |
| ACATTATG | 0.147 ± 0.1 |
| ATTATAAC | 0.247 ± 0.041 |
| CCTCTTAG | -0.00532 ± 0.11 |
| CTTATAAA | 0.184 ± 0.071 |
| CTGGTGTA | -0.00226 ± 0.005 |
| CGTCCTAG | -0.188 ± 0.035 |
| ACGATACA | 0.0917 ± 0.079 |
| CGAGGACC | -0.245 ± 0.046 |
| GCTGTATA | 0.25 ± 0.021 |
| AGATGGGC | -0.0126 ± 0.1 |
| CCCATAGA | 0.11 ± 0.015 |
| TACATAAA | 0.229 ± 0.018 |

| Sequence | PBM 8-mer E-score |
| --- | --- |
| CTCGGTGC | -0.163 ± 0.12 |
| AAACGAGG | 0.0592 ± 0.027 |
| TACATGTA | 0.265 ± 0.051 |
| TCGTCCAA | -0.0225 ± 0.01 |
| GTAACATA | 0.177 ± 0.016 |
| CCCCCGCC | -0.0595 ± 0.056 |
| ACTCCCCA | 0.282 ± 0.067 |
| CATTTCAC | 0.0886 ± 0.049 |
| AAATGTGG | 0.138 ± 0.015 |
| CAAATGTA | 0.188 ± 0.012 |
| CACACGCA | 0.0795 ± 0.072 |
| ATCAAGCA | -0.065 ± 0.053 |
| CATGGCTA | 0.245 ± 0.055 |
| ATACCGCA | 0.013 ± 0.035 |
| CGCCCCAC | 0.303 ± 0.0035 |
| AACGTGAG | 0.0157 ± 0.023 |
| AACAAAAA | -0.0104 ± 0.045 |
| AATGAATC | -0.0131 ± 0.0047 |
| ACATGCAA | 0.0816 ± 0.11 |
| AGAGTCAA | -0.0327 ± 0.08 |
| GCCCACCA | 0.078 ± 0.038 |
| AAATTATA | 0.301 ± 0.063 |
| TCACCCCA | 0.276 ± 0.021 |
| CCGCCCCA | 0.344 ± 0.054 |
| AAACCCCC | -0.303 ± 0.11 |

| Sequence | PBM 8-mer E-score |
| --- | --- |
| ACGTCCCG | -0.326 ± 0.046 |
| AGTGTCGG | -0.166 ± 0.11 |
| AGCTTTTA | 0.0891 ± 0.031 |
| AAATGCTA | 0.251 ± 0.058 |
| GAAACATC | -0.0525 ± 0.05 |
| CCTCGCGC | -0.0606 ± 0.077 |
| ATGTACCA | -0.0255 ± 0.13 |
| CGCGTGAC | 0.286 ± 0.036 |
| AGTTGGTC | -0.13 ± 0.083 |
| ATTCGTCA | 0.0337 ± 0.012 |
| ACATTATC | 0.159 ± 0.038 |
| CCACGTGC | 0.431 ± 0.00066 |
| GAATTGGC | 0.0412 ± 0.066 |
| GTTTTATA | 0.168 ± 0.13 |
| TAAATTGA | 0.123 ± 0.068 |
| CATAGTAA | 0.159 ± 0.099 |
| GACAGGTC | -0.12 ± 0.088 |
| ACCACCCC | 0.0435 ± 0.03 |
| CCTATCCA | -0.0745 ± 0.015 |
| CCTGGAGA | -0.136 ± 0.09 |
| ATTATGTG | 0.19 ± 0.015 |
| CGAGGCTC | -0.224 ± 0.035 |
| CTAAATAC | 0.249 ± 0.037 |
| GAAAATGC | 0.127 ± 0.028 |
| AACGTCTG | -0.086 ± 0.17 |

| Sequence | PBM 8-mer E-score |
| --- | --- |
| AAGCGCTT | 0.29 ± 0.074 |
| ACATATCG | 0.115 ± 0.042 |
| AATTGATA | 0.252 ± 0.025 |
| CTGTCTAC | -0.085 ± 0.0076 |
| TCCGGCAA | -0.207 ± 0.0021 |
| CTTGTACA | 0.192 ± 0.026 |
| AAAACATG | 0.24 ± 0.078 |
| GGGATAAA | 0.0538 ± 0.03 |
| ACATGTTG | 0.268 ± 0.089 |
| CAGTCTAG | -0.117 ± 0.05 |
| GACAATAC | 0.144 ± 0.15 |
| GTTAATCA | 0.198 ± 0.048 |
| ATAACGTA | 0.107 ± 0.085 |
| CATGTTGA | 0.244 ± 0.023 |
| ATAAGGTC | 0.238 ± 0.051 |
| ACCTTCAG | 0.0376 ± 0.011 |
| GATGCCGA | -0.0813 ± 0.081 |
| ATTAATAG | 0.197 ± 0.079 |
| AGTGGGGA | 0.245 ± 0.011 |
| CAGCTTGG | -0.0934 ± 0.012 |
| ACTGGCGC | 0.0318 ± 0.075 |
| CTGGGTGA | -0.0861 ± 0.036 |
| GTATATCA | 0.0652 ± 0.016 |
| CCCAACAA | 0.177 ± 0.0058 |
| AGGCGAAA | -0.0363 ± 0.041 |

| Sequence | PBM 8-mer E-score |
| --- | --- |
| CGAACATC | 0.00373 ± 0.037 |
| GCACGTTA | 0.113 ± 0.039 |
| ACCCTCCA | 0.168 ± 0.0021 |
| GTAGAGAA | -0.00059 ± 0.14 |
| GATATTAC | 0.178 ± 0.026 |
| AATACAAG | 0.245 ± 0.086 |
| ACACGCGT | 0.272 ± 0.021 |
| CGCGTGTA | 0.238 ± 0.04 |
| AAAACATT | 0.0666 ± 0.088 |
| CCGTGCTC | -0.119 ± 0.14 |
| CTAAGCTA | -0.0343 ± 0.0085 |
| AACAATAA | 0.134 ± 0.036 |
| ATATCCTA | 0.0987 ± 0.0053 |
| CCCCTGCG | -0.168 ± 0.0048 |
| CCCCCATA | 0.0149 ± 0.042 |
| TGACCTAA | 0.00115 ± 0.0031 |
| CACGATAA | 0.0394 ± 0.0045 |
| AAGCATGG | 0.221 ± 0.0031 |
| CAAGTATA | 0.142 ± 0.1 |
| CGACATGC | 0.0468 ± 0.0062 |
| CACACCCG | -0.15 ± 0.012 |
| CTACATTC | 0.0778 ± 0.03 |
| GATCAGAA | -0.0464 ± 0.015 |
